Only some compounds are listed: those with a hit (about 12% of all), similar ones and a draw of the others.
CHOP inh: inhibitors of CHOP promoter induction, primary screen, cell-based, unfolded protein response, luciferase reporter | CHO-K1 CHOP-promoter luciferase, tunicamycin-induced, 15-18 h | actives 3.8% (n = 220,000) | inhibition, % at 10 µM;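 active = compounds that reduced the stress-induced luciferase reporter signal by more than about 70% of percent inhibition, limit read from the data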
Lmaj promast: Leishmania major promastigote growth inhibition, primary screen. Leishmania major promastigotes, resazurin fluorescence viability. inhibition, % at 10 µM. actives 9% (n = 200,000). AID 1063, 2008; in the data active = inhibition above about 50%;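 also: promastigotes grown with compound for 44 hours at 28 °C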
WT yeast gro inh: growth inhibition of WT strain, primary screen, mitochondrial fusion inhibitor project, WT and mutant strains, chemical genetic; actives 2.1% (n = 190,000); mitochondrial fusion phenotypic screen; AID 1362, 2008; inhibition, % at 10 µM; in the data active = inhibition above about 58%; tested in S. cerevisiae
Arbovirus inh: antivirals against arbovirus infection, primary screen, cell-based, full library, 10K replicate subset. arbovirus infection cell-based antiviral screen. inhibition, % at 10 µM. actives 0.37% (n = 200,000). AID 1251, 2008; in the data active = inhibition above about 30%
A number is an active result; . = inactive; / = not tested or not shown.

SMILES	CHOP inh	Lmaj promast	WT yeast gro inh	Arbovirus inh
CCc1cccc2c(C(=O)CCl)c[nH]c12	.	58	.	.
COc1cc(NC(=O)c2ccccc2Cl)c(OC)cc1NC(=O)CN1CCCCC1	.	.	.	.
Fc1ccc(N2CCN(C3=Nc4cccc5cccc3c45)CC2)cc1	.	98	59	.
CCOC(=O)c1nc(NCc2cccnc2)c2ccccc2n1	.	.	.	.
CC(C)c1ccc(S(=O)(=O)N2CCN(C(C)C(=O)Nc3ccccc3-c3ccccc3)CC2)cc1 (centres undefined)	.	.	.	.
Clc1ccc(-n2cccc2/C=N/n2cnnc2)cc1	.	.	.	.
CCOC(=O)C1=C(O)/C(=C/c2ccc(OCC(=O)O)c(OCC)c2)SC1=Nc1ccc(OC)cc1	.	62.0	.	.
Cc1nn(-c2ccccc2)nc1C(=O)Oc1cc(C(F)(F)F)nn1-c1ccccc1	.	/	/	/
COc1ccc(/C(C)=N\O)cc1OC	.	/	/	/
CCOC(=O)C1CCCN(CC(=O)c2c[nH]c3ccc(C)cc23)C1 (centres undefined)	.	/	/	/
Cc1ccc(S(=O)(=O)NNC(=O)CCCCC(=O)NNS(=O)(=O)c2ccc(C)cc2)cc1	.	.	.	.
Oc1ccc(Cl)cc1C1=NNC(c2cc(Br)cc3c2OCOC3)C1 (centres undefined)	78.6	.	.	.
CCN=C(NCC)SC1CC(=O)N(c2cccc(OCC)c2)C1=O (centres undefined)	.	.	.	.
COc1cc(NC2=Nc3cccc4cccc2c34)cc(OC)c1OC	.	56.3	.	.
NCCCC[C@@H]1NC(=O)[C@H](CCC(=O)O)NC(=O)c2cc([N+](=O)[O-])cc(I)c2OCC[C@@H](C(N)=O)NC1=O	.	.	.	.
COc1ccc(C(=S)N2CCN(c3cccc(Cl)c3)CC2)cc1	.	/	/	/
CC(NCc1ccc(-c2ccccc2)cc1)C(O)c1ccccc1 (centres undefined)	.	99.4	.	.
CCN1CCN(C(c2ccc(OC)cc2)C(O)C(=O)c2c[nH]c3ccccc23)CC1 (centres undefined)	.	.	.	.
COc1ccccc1C(C)NCC(=O)Nc1ccccc1C(F)(F)F (centres undefined)	.	60.0	.	.
O=S(=O)(c1cccc2nsnc12)N1CCOCC1	.	.	.	.
COc1cccc(N2CCN(C(=O)CCNS(=O)(=O)c3ccc4c(c3)c(=O)n(C)c(=O)n4C)CC2)c1	.	.	.	.
Cc1ccc(CNC(=O)CSc2nc(N3CCCCC3)nc(N3CCCCC3)n2)cc1	71	.	.	.
COC(=O)C1=CN(C2CC2)C=C(C(=O)OC)C1c1ccc(C(=O)OC)cc1	.	.	.	.
O=C(Nc1ccccc1N1CCCCC1)c1cnccn1	80	.	.	.
COc1ccc(NC(=O)C23CC4CC(C2)CC(n2cnc(Br)n2)(C4)C3)cc1OC	.	.	.	.
SMILES	CHOP inh	Lmaj promast	WT yeast gro inh	Arbovirus inh
CCOC(=O)Cn1nc(/C=C/c2ccc(OC)cc2)ccc1=O	/	.	/	/
CCCCn1c(=O)[nH]c(=O)c2c1nc(-c1ccc(CC)c([N+](=O)[O-])c1)n2C	75.8	84.1	.	.
CC(C)c1ccc(-n2nc3ccc(N)cc3n2)cc1	.	.	.	.
O=C(CSc1nc2ccccc2c(=O)n1Cc1ccc(F)cc1)NCc1cccs1	81.6	.	.	.
O=c1c2cn[nH]c2nc(SCc2ccccc2F)n1-c1ccc(Br)cc1	.	.	79.2	.
O=Cc1cn(-c2ccccc2)nc1-c1cc2ccccc2oc1=O	88	.	.	.
S=C1CCC(c2ccc(Br)cc2)=NN1c1ccccc1	.	/	/	/
O=C(O)c1nn(CC(=O)N(C2CCCCC2)C2CCCCC2)c(=O)c2ccccc12	93.4	.	.	.
COc1cc2cc(CN(CCc3ccccc3C)C(=S)NCCCN(C)C)c(=O)[nH]c2cc1OC	.	78	.	.
C#CC(C)(C)NC(=O)c1sccc1Oc1ccc(F)cc1[N+](=O)[O-]	.	.	.	.
CCOC(=O)Cc1csc(NC(=O)CSc2nc(-c3ccccc3)c(C#N)c(=O)[nH]2)n1	.	.	.	.
COc1ccc2c(c1OC)C(=O)OC2Nc1nc(-c2ccc(-c3ccccc3)cc2)cs1 (centres undefined)	.	52	.	.
CCOc1ccc(-c2cc(C(=O)OC)nc3c2c(=O)n(C)c(=O)n3C)cc1	.	/	/	/
Cc1ccc(S(=O)(=O)/N=C(/c2ccccc2)N2CCOCC2)c(C)c1	.	.	.	.
CC(NCCC(c1ccccc1)c1ccccc1)c1ccccc1 (centres undefined)	.	81	.	.
CN1CCN(C(=S)c2ccc(-c3cccc(Cl)c3Cl)o2)CC1	.	95	.	.
CC(Nc1nc(-c2ccccc2O)nc2ccccc12)c1ccccc1 (centres undefined)	.	/	/	/
C/C(=N\NC(=O)CN(c1ccccc1)S(=O)(=O)c1ccccc1[N+](=O)[O-])C(C)(C)C	.	90	.	.
Cc1cc(NCCCn2ccnc2)n2nc(C)c(-c3ccc(Cl)cc3)c2n1	.	98	65	.
CCOc1ccc(Oc2cc(NC(=O)c3ccco3)cc([N+](=O)[O-])c2)cc1	87	.	.	.
COC(=O)c1ccc(C(C(=O)NC2CCCCC2)N(Cc2ccc(F)cc2)C(=O)Cc2cccs2)cc1 (centres undefined)	.	55.8	.	.
N#C/C(=N\Nc1ccccc1[N+](=O)[O-])C(=N)N1CCCCC1	.	.	.	.
CNS(=O)(=O)c1ccc2nc(NC(=O)/C=C/c3ccco3)sc2c1	.	.	.	.
CCN(CC)CCn1c(NCc2nc3ccccc3n2Cc2ccccc2)nc2ccccc21	.	100	.	.
COc1cc(/C=N/NC(=O)c2cccnc2)ccc1OCC(=O)N1CCOCC1	.	.	.	.
SMILES	CHOP inh	Lmaj promast	WT yeast gro inh	Arbovirus inh
O=C(CCN1CCCCCC1)c1ccccc1	.	88	.	.
COc1ccc(C2C=C(c3ccc(C)c(C)c3)Nc3ncnn32)c(OC)c1OC (centres undefined)	.	80	.	.
CN1CCN(CCCNC(=O)c2ccc3c(c2)N(Cc2ccccc2)CCS3)CC1	.	80	.	.
Cc1cc(C2C(C#N)=C(N)Oc3n[nH]c(C)c32)c(C)s1 (centres undefined)	.	.	.	.
COc1ccc(OCCn2c(=N)n(CCO)c3ccccc32)cc1	.	.	/	.
Cc1csc(NC(=O)CN2C(=O)C3CC=CCC3C2=O)n1 (centres undefined)	.	.	.	31
CNC(=O)c1[nH]cnc1C(=O)Nc1ccc(OC)cc1	.	/	/	/
COc1ccc(N=C/C=C2/C=C(c3ccccc3)OC(C)(C)O2)cc1	94	.	.	.
O=C(Oc1ccc(Cl)c2cccnc12)c1ccco1	.	99	.	.
Cc1cc(C)cc(N(C(=O)c2nsc(Cl)c2Cl)C(C(=O)NC2CCCC2)c2ccc(O)cc2)c1 (centres undefined)	.	71.0	.	.
Cc1ccccc1C(=O)Nc1ccc(-c2nc3ccc(C(=O)c4ccccc4)cc3[nH]2)cc1	.	98	.	.
CN1CCN(CC(=O)N(C)c2nc(-c3ccccc3)cs2)CC1	.	94	.	.
CC1=C(C(=O)OC(C)C)C(c2ccccc2Cl)CC(=O)N1 (centres undefined)	76	.	.	.
Cc1ccc(S(=O)(=O)N(C)c2cc(S(=O)(=O)N3CCC(C)CC3)c(C)cc2C)cc1	.	77	.	.
CCOc1cc(CNCCO)cc(Br)c1OCc1ccc(Cl)cc1Cl	.	100.7	.	.
N#C/C(=C\c1cn(Cc2cccc(F)c2)c2ccccc12)C(=O)NCc1ccco1	.	.	.	.
CCC(Oc1ccccc1)C(=O)Nc1nc2ccccc2[nH]1 (centres undefined)	.	100	.	.
COc1ccccc1Nc1ncc(C(=O)N2CCC(C(N)=O)CC2)c2ccccc12	.	.	.	.
